Source: PubChem BioAssay
Gli-Sufu block: blocks Gli-Sufu signaling in a luciferase reporter; Sufu-KO-LIGHT fibroblasts, Gli luciferase reporter luminescence; inhibition, % at 5 µM; hit rate 0.74% among 340,000;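 active = inhibition above about 55%, limit read from the data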;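 note: 0% = DMSO-treated cells and 100% = wells with medium but no cells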
Shn3 inh set2: Schnurri-3 reporter inhibition in Clone20 osteoblasts; Clone20 osteoblast Shn3 3'UTR firefly luciferase, 24 h; hit rate 0.52% among 360,000; inhibition, % at 12.5 µM;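 active = mean inhibition of at least 75% with every replicate also reaching 75%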;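 note: 0% = median of neutral control wells and 100% = pilot-screen positive control compound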
Jurkat NFkB inh: lowers PMA/ionomycin-induced NF-kB signal in Jurkat cells | PMA/ionomycin-induced NF-kB luciferase reporter, luminescence | inhibition, % at 4 µM | hit rate 0.53% among 330,000 | AID 435003; in the data active = inhibition above about 50%
Mdm2 MdmX PPI: human Mdm2/MdmX binding inhibition. inhibition, % at 8 µM. O15151+Q00987. SaOS-2 split-luciferase Mdm2/MdmX complementation, luminescence. hit rate 3% among 330,000;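 active = inhibition of at least 50% at 8 µM in the primary screen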
Target sequence (O15151 whole entry, looked up): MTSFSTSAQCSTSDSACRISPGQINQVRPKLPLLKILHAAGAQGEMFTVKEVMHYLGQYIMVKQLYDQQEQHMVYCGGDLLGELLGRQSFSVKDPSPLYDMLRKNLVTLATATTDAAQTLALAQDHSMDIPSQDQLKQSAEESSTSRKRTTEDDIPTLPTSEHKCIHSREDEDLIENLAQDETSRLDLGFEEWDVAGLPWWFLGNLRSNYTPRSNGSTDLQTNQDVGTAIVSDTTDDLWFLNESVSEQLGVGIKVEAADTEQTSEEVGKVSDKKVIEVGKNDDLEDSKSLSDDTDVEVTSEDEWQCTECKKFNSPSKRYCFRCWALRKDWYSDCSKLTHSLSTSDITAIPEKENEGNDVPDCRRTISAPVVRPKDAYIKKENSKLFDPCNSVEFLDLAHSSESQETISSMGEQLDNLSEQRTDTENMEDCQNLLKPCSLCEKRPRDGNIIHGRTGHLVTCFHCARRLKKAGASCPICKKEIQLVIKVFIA
Target sequence (Q00987 whole entry, looked up): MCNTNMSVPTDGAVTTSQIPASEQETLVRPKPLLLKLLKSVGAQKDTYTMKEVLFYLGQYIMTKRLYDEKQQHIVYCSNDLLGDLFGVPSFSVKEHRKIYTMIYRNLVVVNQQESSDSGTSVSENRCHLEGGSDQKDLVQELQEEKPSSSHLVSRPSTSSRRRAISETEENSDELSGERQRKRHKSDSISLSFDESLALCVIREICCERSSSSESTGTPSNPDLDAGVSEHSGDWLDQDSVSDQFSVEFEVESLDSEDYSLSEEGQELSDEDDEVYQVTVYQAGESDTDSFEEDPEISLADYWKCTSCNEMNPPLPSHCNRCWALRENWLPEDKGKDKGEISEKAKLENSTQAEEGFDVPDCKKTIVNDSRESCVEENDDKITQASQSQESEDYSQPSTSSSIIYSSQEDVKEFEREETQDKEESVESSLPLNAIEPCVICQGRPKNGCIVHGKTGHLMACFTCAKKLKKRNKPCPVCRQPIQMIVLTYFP
697 NFkB inh: lowers PMA/ionomycin-induced NF-kB signal in 697 B cells; inhibition, % at 4 µM; 697 B-cell NF-kB luciferase reporter, 16 h; hit rate 0.33% among 330,000; in the data active = inhibition above about 35%
Mdm2 MdmX conf: human Mdm2/MdmX binding inhibition, confirmed. inhibition, % at 8 µM. luminescent assay. AID 489028. shares compounds with Mdm2 MdmX PPI. hit rate 55% among 10,000; in the data active = inhibition above about 40%
FLuc counter: full-length luciferase inhibition in Mdm2/MdmX counter-screen | shares compounds with Mdm2 MdmX PPI | SaOS-2 full-length luciferase counterscreen, luminescence | inhibition, % at 8 µM | hit rate 77% among 6,200;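 active = mean inhibition at 8 µM reaching about 37%, which flags the compound as non-specific, limit read from the data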;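 note: p53-null SaOS-2 cells with luciferase driven by a doxycycline-inducible promoter; compound on cells about two nights before reading with doxycycline added after day one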
Starred values were filed as active, the others as inactive. Compounds with a hit are over-represented: about 3.8% of the library has one in this group of screens.

CCC(=O)Nc1cccc(-c2cc3ccccc3oc2=O)c1 was read as Gli-Sufu block 0.7, Shn3 inh set2 -30.4, Jurkat NFkB inh -7.1, Mdm2 MdmX PPI 14.2 and 697 NFkB inh -12.8.
Screening CC1CCN(CC2C(=O)O[C@@H]3C[C@@]4(C)CCC[C@H](C)C4=C[C@H]23)CC(C)(C)C1 (stereo not given in full) returned Gli-Sufu block -13.6, Shn3 inh set2 -6.9, Jurkat NFkB inh 19.7, Mdm2 MdmX PPI 64.6*, 697 NFkB inh 24.2, Mdm2 MdmX conf 42.6* and FLuc counter 43.7*.
Screening COc1ccc(C(=O)Nc2ccc3nc4n(c(=O)c3c2)CCCCC4)cc1OC returned Shn3 inh set2 -21.3.
CCCN(CC(=O)Nc1ccccc1OC)C(=O)c1ccccn1 was read as Gli-Sufu block 2.6, Shn3 inh set2 -1.8, Jurkat NFkB inh 5.2, Mdm2 MdmX PPI -5.6 and 697 NFkB inh -8.4.
`COc1ccc(Nc2nc3[nH]c(=O)cc(O)c3s2)cc1` gave Gli-Sufu block 1.8, Shn3 inh set2 -3.9, Jurkat NFkB inh -2.2, Mdm2 MdmX PPI 29.3 and 697 NFkB inh 3.1.
Screening O=C(CCl)NCc1cc(-c2ccc(Cl)cc2)no1 returned Gli-Sufu block 13.7, Shn3 inh set2 -4.5, Jurkat NFkB inh 35.2, Mdm2 MdmX PPI 72.7*, 697 NFkB inh 15.9, Mdm2 MdmX conf 29.2 and FLuc counter 66.3*.
For Cc1ccc(C(=O)N[C@@H](C)CN2C3=NC[C@H](C(C)C)N3C[C@H]2Cc2ccc(O)cc2)cc1Br the results were Gli-Sufu block 15.7, Shn3 inh set2 -12.2, Jurkat NFkB inh 3.7, Mdm2 MdmX PPI 7.0 and 697 NFkB inh 16.0.
For CC(=O)CSc1nnc(-c2ccco2)n1-c1ccccc1 the results were Gli-Sufu block -10.0, Shn3 inh set2 -20.6, Jurkat NFkB inh 8.3, Mdm2 MdmX PPI 8.0 and 697 NFkB inh 2.4.
For CCNC(=O)C1CCCN(C(=O)c2ccc(C#N)cc2)CC1 (stereo not given) the results were Shn3 inh set2 -0.9.
Screening CC1CCN(CCCNC(=O)c2ccc3c(Cl)c4c(nc3c2)CCCC4)CC1 returned Gli-Sufu block 10.7, Shn3 inh set2 -14.5, Jurkat NFkB inh -2.1, Mdm2 MdmX PPI 79.0*, 697 NFkB inh -17.2, Mdm2 MdmX conf 68.4* and FLuc counter 30.3.
Cc1ccc(Cl)cc1N1CCN(Cc2nc3c(c(=O)[nH]c(=O)n3C)n2Cc2ccccc2F)CC1 was read as Gli-Sufu block 17.2, Shn3 inh set2 13.8, Jurkat NFkB inh 9.4, Mdm2 MdmX PPI 51.1*, 697 NFkB inh 4.0, Mdm2 MdmX conf 35.2 and FLuc counter 77.2*.
Screening CCOC(=O)c1c(C)nc2sc(C(=O)Nc3ccc(OC)cc3)c(N)c2c1-c1ccc(OC)cc1 returned Gli-Sufu block 1.5, Shn3 inh set2 51.4, Jurkat NFkB inh 40.6, Mdm2 MdmX PPI 58.0*, 697 NFkB inh -13.8, Mdm2 MdmX conf 56.0* and FLuc counter 52.9*.
CCN1CCN(Cc2ccc(NC(=O)c3ccc(C)c(NC(=O)c4ccc5n[nH]nc5c4)c3)cc2C(F)(F)F)CC1 was read as Gli-Sufu block 2.4, Shn3 inh set2 -12.4, Jurkat NFkB inh -12.8, Mdm2 MdmX PPI 45.8 and 697 NFkB inh 1.4.
`Cc1cc(N2CCN(Cc3nc(-c4ccc(Cl)cc4)oc3C)CC2)cc(C)n1` gave Gli-Sufu block 14.7, Shn3 inh set2 21.2, Jurkat NFkB inh -2.5, Mdm2 MdmX PPI 63.9*, 697 NFkB inh -43.5, Mdm2 MdmX conf 39.1 and FLuc counter 68.2*.
Screening Cc1ccc(C(=O)NNC(=O)c2ccc3ncccc3c2)cc1 returned Gli-Sufu block 5.5 and Shn3 inh set2 -48.1.
For COc1ccc2nc(NC(=O)C3CCN(S(=O)(=O)c4cccs4)CC3)sc2c1 the results were Gli-Sufu block 8.8, Shn3 inh set2 4.7, Jurkat NFkB inh 0.8, Mdm2 MdmX PPI 52.3*, 697 NFkB inh -20.6 and Mdm2 MdmX conf 14.8.
Screening O=C(Cn1c(=O)oc2cc(S(=O)(=O)N3CCCCC3)ccc21)N1CCc2ccccc21 returned Gli-Sufu block 14.9, Shn3 inh set2 4.0, Jurkat NFkB inh -15.9, Mdm2 MdmX PPI 58.6*, 697 NFkB inh -0.8 and Mdm2 MdmX conf -0.1.
N#C/C(=C/c1ccc(-c2cccc([N+](=O)[O-])c2)o1)C(=O)Nc1nc(-c2cccs2)cs1 was read as Gli-Sufu block -5.3 and Shn3 inh set2 6.0.
For Cc1cc(C)c(-c2csc(NC(=O)/C=C/c3cccs3)n2)c(C)c1 the results were Gli-Sufu block -0.2, Shn3 inh set2 28.8, Jurkat NFkB inh 22.0, Mdm2 MdmX PPI 70.4*, 697 NFkB inh 1.1, Mdm2 MdmX conf 60.8* and FLuc counter 72.2*.
O=C(CN(C(=O)CNC(=O)c1ccco1)c1ccc(F)cc1)NC1CCCCC1 was read as Gli-Sufu block 28.1, Shn3 inh set2 -12.8, Jurkat NFkB inh -2.7, Mdm2 MdmX PPI 6.6 and 697 NFkB inh 13.9.
For Cc1cc(Cl)ccc1NC(=O)CCC(=O)N/N=C/c1cc([N+](=O)[O-])ccc1O the results were Gli-Sufu block 4.9, Shn3 inh set2 25.3, Jurkat NFkB inh -2.4, Mdm2 MdmX PPI 61.8*, 697 NFkB inh -9.6 and Mdm2 MdmX conf 16.9.
`Cn1nc(C(F)(F)F)c(/C=N/OC(=O)c2ccccc2)c1Cl` gave Gli-Sufu block 4.3, Shn3 inh set2 5.3, Jurkat NFkB inh 10.8, Mdm2 MdmX PPI 2.2 and 697 NFkB inh 11.7.
`CCCCNc1c(-c2ccc(SC(C)CC)cc2)nc2ccccn12` (stereo not given) gave Gli-Sufu block -19.8, Shn3 inh set2 -19.4, Jurkat NFkB inh -133.1, Mdm2 MdmX PPI -131.0 and 697 NFkB inh -102.1.
Cc1cc(Br)cc2c(C(=O)NCC3CCCO3)cc(-c3cccs3)nc12 (stereo not given) was read as Gli-Sufu block -5.8, Shn3 inh set2 -5.6, Jurkat NFkB inh -10.9, Mdm2 MdmX PPI 55.9*, 697 NFkB inh -57.2 and Mdm2 MdmX conf 15.2.
`CC(C)(C)OC(=O)NCCCC[C@H](NC(=O)c1[nH]cnc1C(=O)N[C@@H](Cc1ccccc1)C(=O)OC(C)(C)C)C(=O)OC(C)(C)C` gave Gli-Sufu block 9.0, Shn3 inh set2 2.1, Jurkat NFkB inh 29.7, Mdm2 MdmX PPI 62.5*, 697 NFkB inh 2.3 and Mdm2 MdmX conf 10.2.
Screening CCSc1nc(-c2ccccc2)nc(C(Cl)Cl)n1 returned Gli-Sufu block 15.3, Shn3 inh set2 23.3, Jurkat NFkB inh -7.0, Mdm2 MdmX PPI 98.3*, 697 NFkB inh -6.9, Mdm2 MdmX conf 99.7* and FLuc counter 4.1.
For COc1ccc(NC(=O)CSc2nnc(-c3cccs3)n2N)cc1S(N)(=O)=O the results were Gli-Sufu block 0.0, Shn3 inh set2 -2.5, Jurkat NFkB inh -0.9, Mdm2 MdmX PPI 13.5 and 697 NFkB inh 5.1.
Screening N/C(=N\OC(=O)COc1ccccc1)c1cccnc1 returned Gli-Sufu block -17.9, Shn3 inh set2 -47.7, Jurkat NFkB inh -31.5, Mdm2 MdmX PPI -22.7 and 697 NFkB inh -16.5.
